# Measured values taken from PubChem BioAssay AID1347426 (Functional Genomics Laboratory (NCATS/FGL), 2020).
# Among all 31,000 sequences or so, about 1,400 (4.5%) were called active.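 How the source made its calls: active means median seed-adjusted z-score above 1 or below -1; inactive means the rest.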 Many of the other results were omitted from the sample, so actives are more common in it than they were.
# Assay: Novel Modifiers of Survival Motor Neuron (SMN) Protein: Gene Identification via Genome-wide siRNA Screen;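 further: luminescence tracks full-length SMN protein made from the SMN2 reporter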
# Conditions: HEK293T SMN2-luciferase reporter, siRNA knockdown, 72 h; actives lie on both sides
# How it was run: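 Each of three siRNAs per gene is reverse-transfected (1 pmol) into reporter HEK293T cells whose luciferase output tracks SMN protein level. After 72 h culture, ONE-Glo luminescence is control-normalized, log10-transformed and MAD-standardized; Common Seed Analysis deprioritizes seed-driven hits.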
row,Sequence,median seed-adjusted z-score
1,ACGGCUCUGUGGACACAGATT against GPR78,0.607 (inactive)
2,GGAUGUUUUCCGGUUCAUATT against LOC4951,0.0691 (inactive)
3,CAGAAUAUAUGACAGGAAATT against YY1,1.94 (active)
4,CCAUGCUGGAGAUCAAGAATT against PRKAG3,-1.03 (active)
5,AGCCGUGGAUGGUAGAUCUTT against ZNF2,-0.119 (inactive)
6,GGAUAAUACAGAAGCAGAATT against SAP30BP,-0.257 (inactive)
7,GUAUACUCCAGAACAAGUATT against ALDOB,-1.34 (active)
8,CUGUAGAUCUUUGUCAAAATT against DUS4L,0.525 (inactive)
9,GGCUUAGGAUGGAGACCUATT against TGDS,-0.196 (inactive)
10,AGAUAACUGGAAAAUGUCUTT against SLC22A18AS,0.0382 (inactive)
11,GCAUCAUUGAAGGACUAGATT against HEY1,-0.023 (inactive)
12,GGAGUUUGUUUGCAAGUAUTT against RREB1,-0.414 (inactive)
13,CACCUCCGAUAAGCCCUAUTT against ZIC2,-0.162 (inactive)
14,GCAUGUUAUCGAAGGGUUUTT against PHC2,0.177 (inactive)
15,GGAACAGCGCAGUACGUUUTT against PDPK1,0.0807 (inactive)
16,GAUCAAAUAUGACUUCCUATT against GPR103,0 (inactive)
17,GGAUAAUGAUGACGGGAGATT against SYT9,0.0419 (inactive)
18,GGGUCCUGUUCAUAAAGGATT against KCTD10,-0.506 (inactive)
19,GGUAUACACUGAAUAUCCUTT against LCP1,-0.386 (inactive)
20,GUGUUUAAGGGCUUUUGAATT against CBR3,0.057 (inactive)
21,CUACAGUCGGGAACAUGAATT against CLK3,-1.11 (active)
22,GACAGGACGUGAACAUGCATT against SLC22A18AS,0.0382 (inactive)

row,Sequence,median seed-adjusted z-score
1,CAUGAACAGUUUAUCGUAATT against FMR1,0.504 (inactive)
2,GCUAUUUCCAGCGAAUAUATT against CNOT1,1.2 (active)
3,GCAGAAUAACCUCCAGUAUTT against SLC35A2,1.06 (active)
4,GCAAGGGUCUCGGAUUAUATT against TMPRSS12,0.0961 (inactive)
5,CCAUCUACAUCAGAGUCCATT against BTN1A1,0.291 (inactive)
6,CCAUUUGACUUUAUGGAGATT against RRM2,-3.84 (active)
7,GGAACAUUCCGACCUACAATT against PTDSS2,0.0941 (inactive)
8,CCAAGGACCUGGUCUGAAATT against CUGBP1,0.086 (inactive)
9,GCAUGAAUGCAACCUGAUUTT against DDX55,0.507 (inactive)
10,GCUACUUACAGGUACCGUATT against PDCD11,-0.335 (inactive)
11,GCCUUCUCCCUAUUUGAUATT against CALM1,0.355 (inactive)
12,GGAAGGCUUUUAGCAAUGATT against ZNF570,0.662 (inactive)
13,GGACUUACGUGGAAGUAGATT against PLCB1,0.0735 (inactive)
14,CCAACGAGCGAGCAGCUUATT against BARX1,1.63 (active)
15,GGACUACAAAGGUUCUCGATT against CDH18,0.21 (inactive)
16,GGCUUCUUCUAUUCAAUUUTT against BCL6B,0 (inactive)
17,GCUGGUUUAUUUAACUCGATT against E2F6,-0.299 (inactive)
18,GACUAAUGAACUACUAAAATT against HMMR,0.389 (inactive)
19,CACCCUAAUGGAUACAGCUTT against NTSR2,-0.125 (inactive)
20,CAGGAAGUCUGACCAAUAATT against LPL,0.389 (inactive)
21,CGGGUACAAGGAUUGGUUUTT against ROM1,0.41 (inactive)
22,GGCAUUAUGUGAAGGCGAATT against SMC5,0.0666 (inactive)

row,Sequence,median seed-adjusted z-score
1,CAUUCGCUCUGGUACUUAUTT against CRYZ,-0.809 (inactive)
2,GGACAAUGUUGGGAAUAGATT against GPATCH2,0.0828 (inactive)
3,CAGUGUUAGUACUCGAUAATT against EXT2,-0.127 (inactive)
4,CCUGCCCAGAGAUACGAAATT against SMURF1,-1.4 (active)
5,GACCAAGCGCAAAACCAAATT against HOMEZ,-0.0614 (inactive)
6,CAGCAGAGCCGAUCCAAGATT against GPR37L1,-0.0348 (inactive)
7,GGUCCCUGUUGAGAAACGATT against TOP1,0.0303 (inactive)
8,GCUAAUCCAUUUGAUGACATT against PYGO1,-1.23 (active)
9,GGACGUGGACCAUUACUGUTT against LITAF,0.0771 (inactive)
10,AAGGGAAAGUGUACUGGUATT against MMP23B,0.288 (inactive)
11,GCAGGACCCAUUACGGCUATT against DPEP1,-0.886 (inactive)
12,CAUUCGCCGUUACCUGCCATT against POLR2F,-3.52 (active)
13,CCUCAACUCUUAUAUUACATT against ZNF595,0.102 (inactive)
14,GCGAGGGCCUUUUUGAGUATT against CRYAA,-1.03 (active)
15,CAUCCUGCAGAGUAUCUAATT against EPHA5,-0.00876 (inactive)
16,CCGUGAACCCAGAACAGUATT against PIP4K2A,0.469 (inactive)
17,CCAUCUAGAGUAUCACGCATT against CYGB,-0.34 (inactive)
18,UGAGGACACUUCUUGGAGATT against FOXE3,-0.451 (inactive)
19,GGUCUGAAACUCUACUAUATT against SHPRH,0.169 (inactive)
20,GAGCAACAGUCACCAGAUATT against MAT2A,-1.9 (active)
21,AGUAAUAGUUCAAACCUUUTT against ZNF664,1.08 (active)
22,CCGUCAUGGUUGAUGGAGATT against SEMA4D,0.309 (inactive)

row,Sequence,median seed-adjusted z-score
1,GCACGGUAAUUUUGACAGUTT against CD302,0.0818 (inactive)
2,CGUGGACUCCCACUUCCAATT against OGG1,-0.128 (inactive)
3,CUGAUGCUCUGUAUCCCAATT against TNRC4,0.801 (inactive)
4,GAAUCGCAAGGAUAUGAUATT against MSH2,0 (inactive)
5,GACUAGUUUUGAUCAGGAATT against ZBTB5,0.314 (inactive)
6,GGGUUUAACUGGGAACUCUTT against GALNT8,-0.283 (inactive)
7,GCAAAUCAGAGGUUCAGAUTT against SQLE,-1.14 (active)
8,GCCUUCACGUCUGAACAUATT against GAD2,0.0588 (inactive)
9,GGACCGGCCUUUUCGAAAATT against SNRNP35,0.172 (inactive)
10,AGCUUAUGCAUUUGGCAAATT against APBA3,-0.119 (inactive)
11,AACUGGACCUUAAAAAGAATT against POU4F3,0 (inactive)
12,GGGUCAUACGAAUACCGAUTT against VIPR2,0.706 (inactive)
13,GGAGAUUGUUUCACGGAAATT against TBC1D23,0.0932 (inactive)
14,GAGUGAUAUGAAACGGAAATT against NVL,0.701 (inactive)
15,GCAUCGGCAUUGAAGGCUUTT against ALOX15B,0.156 (inactive)
16,GGCAUGACCUCAUCACAGUTT against RNASE7,1.07 (active)
17,GACUACGCCUUGAAGCUAATT against TAF6,-1.36 (active)
18,UCCCUUACAUGUCACCAAATT against ZMIZ2,-0.27 (inactive)
19,GGACAAGAACGGAAUUUCATT against SCLY,0.00396 (inactive)
20,GGUGAAUCAUUUGAACUGATT against RCL1,0.0807 (inactive)
21,GCCUCAAUCUCUACUCGAATT against PCDHGA2,-0.8 (inactive)
22,CCAGACCACUUGCUAUGAATT against GATA6,0.546 (inactive)

row,Sequence,median seed-adjusted z-score
1,GGCUCAAGGGCUUUGCUGATT against ADSSL1,0.0976 (inactive)
2,CGAUCACUUCCUACAGUCUTT against RGR,0.217 (inactive)
3,GGCUCAAGUUCAACGAGUUTT against ARL4C,-0.61 (inactive)
4,CGACCUACCGAGAAGAAAATT against GJB3,-0.198 (inactive)
5,GUGCUAAAUUUAGCUCAAATT against IL2,0.0694 (inactive)
6,AGACCAAGAGCGCAUCAAATT against JUNB,-0.224 (inactive)
7,CCCUGGUAGUCAAAAACGATT against PHKB,-0.142 (inactive)
8,CCAGGUCCCUAAUCAUGGATT against NOXA1,-0.441 (inactive)
9,UGGUCUCAAUGACAGUAGATT against SNRPB,-3.17 (active)
10,GUUCAUAUGUGACAUCUUUTT against ZFP36L1,-0.933 (inactive)
11,GAUCCUCAGUAAACCUAUUTT against DDX46,-1.24 (active)
12,GGAAGACUAGGAAUCGGAATT against NYX,0.0685 (inactive)
13,ACUACCUUCUCAUCAAGGATT against CCL19,0.0364 (inactive)
14,CGUCUAUGCCUAUAAAAUATT against ADORA3,0 (inactive)
15,CUAGGAAGAUAAUACCAGATT against BTRC,-0.0819 (inactive)
16,GCCCAAACUGAGUACAACUTT against PLA2G10,1.07 (active)
17,AGAAUCGUGUGGAAAAAGATT against PARK7,-0.357 (inactive)
18,GGAGGUUCAGAAGCACCUATT against PACSIN2,0.73 (inactive)
19,GAGACAAGCUUCAACCACATT against SERPINA5,-1.01 (active)
20,GGAAGGACUGCGAACCUUATT against POLM,-1.55 (active)
21,GCAACACCCAGGUAGUUUUTT against EIF4A1,-1.05 (active)
